PubChem BioAssay (EPA / NIEHS)
Activity calls are given as the source filed them. How the source made its calls: active means hit-call score of the fitted dose curve at least 0.9, where 1 is the maximum; inactive means score below 0.9.

What was measured:
Conditions in all cases: mRNA level, 48 h; actives raise or lower the signal
[1] = read-out: Fatty acid synthase (Homo sapiens) (UniProt P49327); assay: LTEA_HepaRG_FASN: Life Technologies and Expression Analysis (LTEA) Assay for Fatty Acid Synthase (FASN) using HepaRG (AID 2283448)
Summary of the method: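 HepaRG, 48 h exposure, 8-pt half-log series top 100 uM, 0.5% DMSO vehicle, duplicates. Readout: FASN transcript by Fluidigm qRT-PCR; housekeeping-normalized; bidirectional curve fit vs DMSO baseline.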

[2] = read-out: Cyclin D2 (CCND2), CCND2 (gene 894); assay: LTEA_HepaRG_CCND2: Life Technologies and Expression Analysis (LTEA) Assay for Cyclin D2 (CCND2) using HepaRG (AID 2283449)
Summary of the method: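 CCND2 transcript levels, quantified by qRT-PCR and normalised to three housekeeping genes, were fitted bidirectionally against 0.5% DMSO. HepaRG cultures were dosed 48 h in duplicate with an 8-point half-log series up to 100 uM.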

[3] = read-out: Cyclin Dependent Kinase Inhibitor 1A (CDKN1A), CDKN1A (gene 1026); assay: LTEA_HepaRG_CDKN1A: Life Technologies and Expression Analysis (LTEA) Assay for Cyclin Dependent Kinase Inhibitor 1A (CDKN1A) using HepaRG (AID 2283450)
Summary of the method: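 Differentiated HepaRG cells in serum-free induction medium, exposed 48 h in duplicate to eight half-log concentrations up to 100 uM in 0.5% DMSO. mRNA measured by TaqMan qRT-PCR, normalized to ACTB, GAPDH, POLR2A; bidirectional fit versus DMSO.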

[4] = read-out: Cyclin D1 (CCND1), CCND1 (gene 595); assay: LTEA_HepaRG_CCND1: Life Technologies and Expression Analysis (LTEA) Assay for Cyclin D1 (CCND1) using HepaRG (AID 2283451)
Summary of the method: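 Differentiated HepaRG cells exposed 48 h in serum-free induction medium to eight half-log concentrations from 100 uM top, 0.5% DMSO, duplicates. CCND1 mRNA measured by Fluidigm TaqMan qRT-PCR, normalised to ACTB, GAPDH, POLR2A; bidirectional fit.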

[5] = read-out: catalase (CAT), CAT (gene 847); assay: LTEA_HepaRG_CAT: Life Technologies and Expression Analysis (LTEA) Assay for catalase (CAT) using HepaRG (AID 2283452);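 on AC50: TaqMan qRT-PCR signal normalized to ACTB GAPDH and POLR2A housekeeping genes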
Summary of the method: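 Expression of CAT was quantified by TaqMan qRT-PCR with ACTB/GAPDH/POLR2A normalization after 48 h chemical exposure of HepaRG. Eight-point half-log series, top 100 uM, in 0.5% DMSO; gain or loss fitted against vehicle.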

[6] = read-out: flavin-containing dimethylaniline monooxygenases 3 (FMO3), FMO3 (gene 2328); assay: LTEA_HepaRG_FMO3: Life Technologies and Expression Analysis (LTEA) Assay for flavin-containing dimethylaniline monooxygenases 3 (FMO3) using HepaRG (AID 2283453)
Summary of the method: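 Eight-point concentration-response in serum-free HepaRG cultures (top 100 uM, 0.5% DMSO, 48 h). Read-out: FMO3 mRNA level normalized to three endogenous control genes, fitted bidirectionally versus vehicle.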

[7] = read-out: Cytochrome P450 (CYP1A1), CYP1A1 (gene 1543); assay: LTEA_HepaRG_CYP1A1: Life Technologies and Expression Analysis (LTEA) Assay for Cytochrome P450 (CYP1A1) using HepaRG (AID 2283454)
Summary of the method: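 Differentiated human HepaRG cells, after 48 h plating, exposed in duplicate for 48 h in serum-free induction medium to 8 half-log concentrations up to 100 uM in 0.5% DMSO. CYP1A1 mRNA by qRT-PCR, normalized to ACTB/GAPDH/POLR2A; bidirectional fit versus DMSO.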

[8] = read-out: CFLAR gene, CFLAR (gene 8837); assay: LTEA_HepaRG_CFLAR: Life Technologies and Expression Analysis (LTEA) Assay for CFLAR gene using HepaRG (AID 2283455)
Summary of the method: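 Transcript level by qRT-PCR (normalized to ACTB, GAPDH and POLR2A) after 48 h chemical exposure of HepaRG cells, top concentration 100 uM with half-log steps, 0.5% DMSO vehicle, duplicates; fitted bidirectionally against DMSO baseline.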

[9] = read-out: Forkhead box O1 (FOXO1), FOXO1 (gene 2308); assay: LTEA_HepaRG_FOXO1: Life Technologies and Expression Analysis (LTEA) Assay for Forkhead box O1 (FOXO1) using HepaRG (AID 2283456)
Summary of the method: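 FOXO1 transcript quantified by qRT-PCR after 48 h chemical exposure (top 100 uM, half-log steps, 0.5% DMSO) of HepaRG cells, housekeeping-normalized (ACTB/GAPDH/POLR2A). Changes fitted in both directions relative to vehicle.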

[10] = read-out: growth arrest and DNA damage 45 (GADD45A), GADD45A (gene 1647); assay: LTEA_HepaRG_GADD45A: Life Technologies and Expression Analysis (LTEA) Assay for growth arrest and DNA damage 45 (GADD45A) using HepaRG (AID 2283458)
Summary of the method: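 HepaRG, 48 h exposure, 8 conc. (top 100 uM, half-log steps), 0.5% DMSO vehicle, duplicates. Read-out: qRT-PCR mRNA level, housekeeping-normalized (ACTB/GAPDH/POLR2A). Curves fit bidirectionally vs DMSO baseline.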

[11] = read-out: Forkhead box O3 (FOXO3), FOXO3 (gene 2309); assay: LTEA_HepaRG_FOXO3: Life Technologies and Expression Analysis (LTEA) Assay for Forkhead box O3 (FOXO3) using HepaRG (AID 2283459)
Summary of the method: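 FOXO3 transcript measured by qRT-PCR (normalized to ACTB, GAPDH, POLR2A) after 48 h exposure of HepaRG cells in serum-free induction medium. Duplicates, eight half-log concentrations up to 100 uM, 0.5% DMSO; gain or loss fitted against DMSO.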

[12] = read-out: ABC Transporter (ABCB1), ABCB1 (gene 5243); assay: LTEA_HepaRG_ABCB1: Life Technologies and Expression Analysis (LTEA) Assay for ABC Transporter (ABCB1) using HepaRG (AID 2283460)
Summary of the method: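 ABCB1 transcript level measured by TaqMan qRT-PCR against three housekeeping genes after 48 h chemical exposure of differentiated HepaRG cells. Top concentration 100 uM, half-log steps, eight points, 0.5% DMSO vehicle; bidirectional fit relative to DMSO.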

[13] = read-out: growth arrest and DNA damage 45 (GADD45B), GADD45B (gene 4616); assay: LTEA_HepaRG_GADD45B: Life Technologies and Expression Analysis (LTEA) Assay for growth arrest and DNA damage 45 (GADD45B) using HepaRG (AID 2283461)
Summary of the method: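 Differentiated human HepaRG cells in serum-free induction medium exposed 48 h in duplicate to eight concentrations, top 100 uM, half-log steps, 0.5% DMSO. GADD45B mRNA by TaqMan qRT-PCR, normalized to ACTB, GAPDH, POLR2A; bidirectional fit versus DMSO.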

[14] = read-out: ABC Transporter (ABCC3), ABCC3 (gene 8714); assay: LTEA_HepaRG_ABCC3: Life Technologies and Expression Analysis (LTEA) Assay for ABC Transporter (ABCC3) using HepaRG (AID 2283462)
Summary of the method: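 Differentiated human HepaRG cells exposed 48 h in serum-free induction medium, 0.5% DMSO vehicle, 8-point half-log series to 100 uM in duplicate. ABCC3 mRNA by qRT-PCR, normalised to ACTB, GAPDH, POLR2A; bidirectional fit vs DMSO.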

[15] = read-out: ABC Transporter (ABCB11), ABCB11 (gene 8647); assay: LTEA_HepaRG_ABCB11: Life Technologies and Expression Analysis (LTEA) Assay for ABC Transporter (ABCB11) using HepaRG (AID 2283463)
Summary of the method: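 ABCB11 transcript levels quantified by TaqMan qRT-PCR against three housekeeping genes after 48 h chemical exposure of HepaRG cultures. Concentrations up to 100 uM in half-log steps, 0.5% DMSO vehicle; both induction and suppression scored.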

[16] = read-out: ABC Transporter (ABCC2), ABCC2 (gene 1244); assay: LTEA_HepaRG_ABCC2: Life Technologies and Expression Analysis (LTEA) Assay for ABC Transporter (ABCC2) using HepaRG (AID 2283464)
Summary of the method: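 Differentiated HepaRG cells in serum-free induction medium exposed 48 h to eight half-log concentrations up to 100 uM, 0.5% DMSO, in duplicate. ABCC2 mRNA measured by qRT-PCR (TaqMan, Fluidigm), normalized to ACTB, GAPDH and POLR2A. Fitted in both directions against DMSO.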

[17] = read-out: Broad substrate specificity ATP-binding cassette transporter ABCG2 (Homo sapiens) (UniProt Q9UNQ0); assay: LTEA_HepaRG_ABCG2: Life Technologies and Expression Analysis (LTEA) Assay for ABC Transporter (ABCG2) using HepaRG (AID 2283465)
Summary of the method: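 ABCG2 transcript was quantified by TaqMan qRT-PCR against three housekeeping genes in HepaRG cells. Cells were treated in duplicate for 48 h across an 8-point half-log series up to 100 uM, with 0.5% DMSO vehicle. Gain or loss versus DMSO was fit.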

[18] = read-out: ATP-citrate lyase (ACLY), ACLY (gene 47); assay: LTEA_HepaRG_ACLY: Life Technologies and Expression Analysis (LTEA) Assay for ATP-citrate lyase (ACLY) using HepaRG (AID 2283466)
Summary of the method: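 ACLY mRNA quantified by qRT-PCR on Fluidigm arrays against three housekeeping genes, after 48 h chemical treatment of HepaRG cells (top concentration 100 uM, half-log steps, 0.5% DMSO vehicle). Up- or down-regulation fitted relative to DMSO.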

[19] = read-out: Peroxisomal acyl-coenzyme A oxidase 1 (ACOX1) gene, ACOX1 (gene 51); assay: LTEA_HepaRG_ACOX1: Life Technologies and Expression Analysis (LTEA) Assay for Peroxisomal acyl-coenzyme A oxidase 1 (ACOX1) gene using HepaRG (AID 2283467)
Summary of the method: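 ACOX1 transcript levels were quantified by TaqMan qRT-PCR against three housekeeping genes after 48 h chemical exposure of differentiated human HepaRG cells. Exposure used eight half-log steps topping at 100 uM, 0.5% DMSO vehicle, in duplicate. Bidirectional curve fits were made relative to DMSO.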

Fatty acid synthase (Homo sapiens), sequence (P49327 whole entry, looked up): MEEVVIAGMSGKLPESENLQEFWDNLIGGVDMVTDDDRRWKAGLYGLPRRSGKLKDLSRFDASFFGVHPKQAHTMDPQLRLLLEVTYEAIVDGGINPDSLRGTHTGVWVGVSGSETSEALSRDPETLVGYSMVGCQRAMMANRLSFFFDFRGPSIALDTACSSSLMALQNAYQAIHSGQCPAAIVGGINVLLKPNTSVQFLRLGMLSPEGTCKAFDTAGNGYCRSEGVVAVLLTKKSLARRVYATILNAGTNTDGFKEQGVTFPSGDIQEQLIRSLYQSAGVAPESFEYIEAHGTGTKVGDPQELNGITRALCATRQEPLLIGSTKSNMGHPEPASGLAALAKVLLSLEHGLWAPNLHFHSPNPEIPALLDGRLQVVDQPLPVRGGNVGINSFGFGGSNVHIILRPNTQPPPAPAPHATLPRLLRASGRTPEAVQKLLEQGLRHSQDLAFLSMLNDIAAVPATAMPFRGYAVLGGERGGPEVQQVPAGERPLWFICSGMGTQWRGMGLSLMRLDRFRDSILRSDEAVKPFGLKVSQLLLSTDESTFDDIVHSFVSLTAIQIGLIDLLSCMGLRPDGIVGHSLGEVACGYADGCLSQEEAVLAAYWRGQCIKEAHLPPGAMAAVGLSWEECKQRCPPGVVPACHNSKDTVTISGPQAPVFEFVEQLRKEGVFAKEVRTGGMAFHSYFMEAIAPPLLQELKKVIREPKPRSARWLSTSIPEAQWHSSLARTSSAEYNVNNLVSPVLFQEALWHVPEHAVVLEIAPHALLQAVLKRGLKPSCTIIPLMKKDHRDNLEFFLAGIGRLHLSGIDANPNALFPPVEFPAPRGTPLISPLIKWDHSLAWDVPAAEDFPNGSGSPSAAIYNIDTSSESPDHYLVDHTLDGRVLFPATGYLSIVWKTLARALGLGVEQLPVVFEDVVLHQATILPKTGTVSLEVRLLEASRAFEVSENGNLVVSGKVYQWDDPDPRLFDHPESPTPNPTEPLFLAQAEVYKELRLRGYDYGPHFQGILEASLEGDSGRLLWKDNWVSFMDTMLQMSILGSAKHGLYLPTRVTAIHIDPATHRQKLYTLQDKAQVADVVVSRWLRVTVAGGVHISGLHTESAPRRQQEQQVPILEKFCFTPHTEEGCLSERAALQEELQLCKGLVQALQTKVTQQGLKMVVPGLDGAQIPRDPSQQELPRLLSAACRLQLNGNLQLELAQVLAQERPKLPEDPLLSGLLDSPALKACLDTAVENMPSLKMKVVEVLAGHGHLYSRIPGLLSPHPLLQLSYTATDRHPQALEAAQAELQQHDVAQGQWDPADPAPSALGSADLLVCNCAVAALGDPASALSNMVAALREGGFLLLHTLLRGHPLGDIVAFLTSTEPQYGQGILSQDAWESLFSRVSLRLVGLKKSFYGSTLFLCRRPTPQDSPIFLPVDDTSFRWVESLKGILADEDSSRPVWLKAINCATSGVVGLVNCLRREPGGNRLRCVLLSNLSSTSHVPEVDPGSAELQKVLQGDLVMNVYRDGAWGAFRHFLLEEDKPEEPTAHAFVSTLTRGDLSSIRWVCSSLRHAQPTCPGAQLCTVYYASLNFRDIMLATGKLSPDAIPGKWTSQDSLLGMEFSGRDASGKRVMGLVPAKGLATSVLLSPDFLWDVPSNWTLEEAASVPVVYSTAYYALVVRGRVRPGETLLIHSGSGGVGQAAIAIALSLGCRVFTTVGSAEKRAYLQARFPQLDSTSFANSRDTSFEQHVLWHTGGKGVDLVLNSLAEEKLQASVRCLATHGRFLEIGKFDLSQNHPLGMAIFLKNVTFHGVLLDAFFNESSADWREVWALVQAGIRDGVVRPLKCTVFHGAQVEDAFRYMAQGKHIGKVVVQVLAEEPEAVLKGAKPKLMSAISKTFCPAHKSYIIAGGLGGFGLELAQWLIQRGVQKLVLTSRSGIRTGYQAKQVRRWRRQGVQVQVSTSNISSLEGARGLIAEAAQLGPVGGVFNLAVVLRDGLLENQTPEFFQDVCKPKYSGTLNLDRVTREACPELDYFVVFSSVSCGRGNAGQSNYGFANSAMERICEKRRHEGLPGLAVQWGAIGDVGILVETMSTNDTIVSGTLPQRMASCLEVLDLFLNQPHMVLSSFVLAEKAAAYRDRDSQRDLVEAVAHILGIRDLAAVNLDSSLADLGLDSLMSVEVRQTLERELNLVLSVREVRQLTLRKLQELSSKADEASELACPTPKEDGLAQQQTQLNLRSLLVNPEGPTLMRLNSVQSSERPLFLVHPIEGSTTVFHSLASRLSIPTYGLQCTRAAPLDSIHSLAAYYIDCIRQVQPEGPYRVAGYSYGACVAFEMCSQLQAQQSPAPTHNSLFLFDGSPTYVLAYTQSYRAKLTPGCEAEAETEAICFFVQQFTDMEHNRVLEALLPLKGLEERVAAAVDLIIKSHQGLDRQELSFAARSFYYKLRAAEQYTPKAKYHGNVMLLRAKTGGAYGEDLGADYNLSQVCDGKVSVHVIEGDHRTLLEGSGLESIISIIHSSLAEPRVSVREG
Broad substrate specificity ATP-binding cassette transporter ABCG2 (Homo sapiens), sequence (Q9UNQ0 whole entry, looked up): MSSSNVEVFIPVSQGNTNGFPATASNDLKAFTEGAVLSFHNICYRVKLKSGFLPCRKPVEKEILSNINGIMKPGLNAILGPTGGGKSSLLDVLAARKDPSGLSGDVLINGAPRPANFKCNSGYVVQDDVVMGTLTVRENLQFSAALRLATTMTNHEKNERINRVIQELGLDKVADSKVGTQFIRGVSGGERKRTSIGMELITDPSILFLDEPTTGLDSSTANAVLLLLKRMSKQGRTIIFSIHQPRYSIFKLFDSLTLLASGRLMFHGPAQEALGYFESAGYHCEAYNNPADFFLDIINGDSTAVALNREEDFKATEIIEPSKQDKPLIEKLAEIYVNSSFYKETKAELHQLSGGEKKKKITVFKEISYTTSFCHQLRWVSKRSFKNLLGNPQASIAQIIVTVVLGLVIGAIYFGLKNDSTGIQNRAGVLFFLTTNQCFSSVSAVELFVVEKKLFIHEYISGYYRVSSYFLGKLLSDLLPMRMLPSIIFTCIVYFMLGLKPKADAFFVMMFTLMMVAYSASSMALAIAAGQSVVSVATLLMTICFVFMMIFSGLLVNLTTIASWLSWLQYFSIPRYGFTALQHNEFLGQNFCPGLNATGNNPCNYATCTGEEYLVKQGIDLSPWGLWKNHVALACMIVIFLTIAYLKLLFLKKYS

For `O=C(O)CCCCC(=O)O`, the outcome [1] was “inactive”, the outcome [2] was “inactive” and the outcome [3] was “inactive”. The outcome [4] was “inactive”, the outcome [5] was “inactive” and the outcome [6] was “inactive”. For the same compound, the AC50 [7] was 73.7 µM (active), the outcome [8] was “inactive” and the outcome [9] was “inactive”. For the same compound, the outcome [10] was “inactive”, the outcome [11] was “inactive” and the outcome [12] was “inactive”. The outcome [13] was “inactive”, the outcome [14] was “inactive” and the outcome [15] was “inactive”. The outcome [16] was “inactive”, the outcome [17] was “inactive” and the outcome [18] was “inactive”. For the same compound, the outcome [19] was “inactive”.
For `NCCO`, the outcome [1] was “inactive”, the outcome [2] was “inactive” and the outcome [3] was “inactive”. For the same compound, the outcome [4] was “inactive”, the outcome [5] was “inactive” and the outcome [6] was “inactive”. The AC50 [7] was 50 µM (active), the outcome [8] was “inactive” and the outcome [9] was “inactive”. For the same compound, the outcome [10] was “inactive”, the outcome [11] was “inactive” and the outcome [12] was “inactive”. For the same compound, the outcome [13] was “inactive”, the outcome [14] was “inactive” and the outcome [15] was “inactive”. The outcome [16] was “inactive”, the outcome [17] was “inactive” and the outcome [18] was “inactive”. The outcome [19] was “inactive”.
`FC(F)(F)C(F)(F)C(F)(F)C(F)(F)C(F)(F)C(F)(F)CCI` was tested, and the outcome [1] was “inactive”, the outcome [2] was “inactive” and the outcome [3] was “inactive”. For the same compound, the outcome [4] was “inactive”, the outcome [5] was “inactive” and the outcome [6] was “inactive”. For the same compound, the outcome [7] was “inactive”, the outcome [8] was “inactive” and the outcome [9] was “inactive”. The outcome [10] was “inactive”, the outcome [11] was “inactive” and the outcome [12] was “inactive”. The outcome [13] was “inactive”, the outcome [14] was “inactive” and the outcome [15] was “inactive”. The outcome [16] was “inactive”, the outcome [17] was “inactive” and the outcome [18] was “inactive”. For the same compound, the outcome [19] was “inactive”.
With `CNCc1cc(F)ccc1Oc1ccc(Cl)c(Cl)c1` the AC50 [1] was 50 µM (active), the outcome [2] was “inactive” and the AC50 [3] was 20.5 µM (active). The outcome [4] was “inactive”, the AC50 [5] was 82.8 µM (active) and the AC50 [6] was 93.3 µM (active). For the same compound, the outcome [7] was “inactive”, the AC50 [8] was 12.1 µM (active) and the outcome [9] was “inactive”. For the same compound, the outcome [10] was “inactive”, the outcome [11] was “inactive” and the outcome [12] was “inactive”. The AC50 [13] was 91.3 µM (active), the outcome [14] was “inactive” and the outcome [15] was “inactive”. For the same compound, the AC50 [16] was 75.6 µM (active), the outcome [17] was “inactive” and the outcome [18] was “inactive”. For the same compound, the AC50 [19] was 74.2 µM (active).
In the case of `Nc1nc(N)c2nc(CNc3ccc(C(=O)N[C@@H](CCC(=O)O)C(=O)O)cc3)cnc2n1`, the AC50 [1] is reported as 0.0999 µM (active), the outcome [2] is reported as “inactive” and the outcome [3] is reported as “inactive”. For the same compound, the outcome [4] was “inactive”, the outcome [5] was “inactive” and the outcome [6] was “inactive”. For the same compound, the outcome [7] was “inactive”, the outcome [9] was “inactive” and the outcome [10] was “inactive”. For the same compound, the outcome [11] was “inactive”, the outcome [12] was “inactive” and the outcome [13] was “inactive”. The outcome [14] was “inactive”, the AC50 [15] was 0.104 µM (active) and the outcome [16] was “inactive”. For the same compound, the outcome [17] was “inactive”, the outcome [18] was “inactive” and the outcome [19] was “inactive”.
`Cc1cccc([N+](=O)[O-])c1C` was tested, and the outcome [1] was “inactive”, the outcome [2] was “inactive” and the outcome [3] was “inactive”. The outcome [4] was “inactive”, the outcome [5] was “inactive” and the outcome [6] was “inactive”. The outcome [7] was “inactive”, the outcome [8] was “inactive” and the outcome [9] was “inactive”. The outcome [10] was “inactive”, the outcome [11] was “inactive” and the outcome [12] was “inactive”. The outcome [13] was “inactive”, the outcome [14] was “inactive” and the outcome [15] was “inactive”. For the same compound, the outcome [16] was “inactive”, the outcome [17] was “inactive” and the outcome [18] was “inactive”. The outcome [19] was “inactive”.
